The source made the active and inactive calls. How the source made its calls: active means hit-call score of the fitted dose curve at least 0.9, where 1 is the maximum; inactive means score below 0.9.

Read-out in this experiment: Glutathione S-transferase M3 (GSTM3), GSTM3 (gene 2947)
Description: LTEA_HepaRG_GSTM3: Life Technologies and Expression Analysis (LTEA) Assay for Glutathione S-transferase M3 (GSTM3) using HepaRG (AID 2283501). The conditions noted are these: mRNA level, 48 h; actives raise or lower the signal. As to the method:
LTEA_HepaRG is a cell based, multiplexed-readout assay that uses HepaRG, a human liver cell line, with measurements taken at 48 hours after chemical dosing on a 96-well plate.LTEA_HepaRG_GSTM3 is one of 102 assay component(s) measured in the LTEA HepaRG cell culture assay. It is a marker of Oxidative Stress.Data from the assay component LTEA_HepaRG_GSTM3 was analyzed into 1 endpoint. This assay endpoint, LTEA_HepaRG_GSTM3, was analyzed with bidirectional fitting relative to DMSO as the negative control and baseline of activity. Using a type of inducible reporter, measures of mRNA induction for gain or loss-of-signal activity can be used to understand regulation of transcription factor activity. To generalize the intended target to other relatable targets, this assay endpoint is annotated to the transferase intended target family, where the subfamily is alkyl and aryl transferase.
A total of 1060 chemcials from the ToxCast library were tested in eight-point concentration-response experiments. Cell culture and cytotoxicity assays were conducted at Thermo Fisher Scientific's Custom Services facility (Madison, WI). A single lot of human HepaRG cells (Thermo Fisher Scientific, Frederick, MD) was used for the cell culture experiments. 96-well format collagen type I coated plates of human HepaRG cells were prepared using established methods. Briefly, cryopreserved HepaRG cells were thawed, plated at a density of approximately 100,000 cells/well in HepaRG Thaw, Plate, and General Purpose media (HPRG770, Thermo Fisher Scientific), and incubated for 48 hours. 0.5% DMSO was selected as vehicle control to balance the requisite need of DMSO in HepaRG cultures to maintain differentiation (for example, baseline metabolism, proportions of hepatocytes vs. cholangiocytes), while enabling further hepatic receptor pathway activation (for example, PXR and CAR) in response to chemical exposure. 48 hours after plating, the culture medium was replaced with HepaRG Serum-Free Incudtion Media. Cells were exposed to each test chemical in duplicate and maintained in CO2 incubators for another 48 hours. Chemical plates were thawed to room temperature and 200x concentrations of treatment groups were prepared. 8-point conentration-reponse curves were made with the highest exposure at 100 uM, followed by half-log dilutions, all in 0.5% DMSO. Each test plate contained variouse controls, induction positive controls (1mM phenobarbital), cytotoxicity positive controls ([…] aflatoxin B1), vehicle controls (0.5% DMSO), and total lysis controls (0.5% DMSO). Cell morphology images were taken using an Essen IncuCyte FLR automated microscope, with six 96-well plates imaged in about 24 minutes. Images were captured and exported and JPEG files. Spent culture media was transfered to black-well plates for the LDH assay, and remaining media was sorted at -80 C for later use. Cells were treated with RLT buffer and frozen until shipped for gene expression analysis. Total RNA was isolated from the cell suspension in 75 uL of Buffer RLT (Qiagen, Germantown, MD 20874) by Quintiles/Expression Analysis (Durham, NC) using a custom isolation procedure. Total RNA from each plate well was transferred to a preamplification plate. Fluidigm's 96.96 Dynamic ArrayTM (Fluidigm, Amsterdam, the Netherlands) technology was used for gene expression analyses by quantitative reverse transcription polymerase chain reaction (qRT-PCR, performed by Quintiles/Expression Analysis, Durham, NC)89. Standard TaqManTM Assays (Applied Biosystems/ThermoFisher Scientific, Foster City, CA) were used to assess the expression of 93 genes selected based on their selectivity and sensitivity to important hepatic receptors known to be modulated by environmental chemicals; importance in human hepatocyte functionality; and hepatotoxicity. […]
For `Cc1cc(F)ccc1-c1cc(N2CC[C@@H](O)[C@H]2CO)ncc1N(C)C(=O)C(C)(C)c1cc(C(F)(F)F)cc(C(F)(F)F)c1`, the molecule was classed as inactive.

In the case of `c1ccc(C[n+]2cccc3ccccc32)cc1`, the result was inactive.

On to `O=C(O)Cc1cc(I)c(Oc2ccc(O)c(I)c2)c(I)c1`, for which the outcome was inactive.

As to `CCCCCc1ccc(N)cc1`, the call was inactive.

As to `O=c1ccc2ccccc2o1`, the outcome was inactive.

A word on the AC50: it is the concentration giving half of the maximal activity seen. Consider `CN(C)c1ccc(C(=C2C=CC(=[N+](C)C)C=C2)c2ccc(N(C)C)cc2)cc1`, for which the concentration at half-maximal activity (AC50) was 7.35 µM (active).

For the molecule `CCN(Cc1cccc(S(=O)(=O)O)c1)c1ccc(C(=C2C=CC(=[N+](CC)Cc3cccc(S(=O)(=O)O)c3)C=C2)c2ccccc2S(=O)(=O)[O-])cc1`, the molecule was classed as inactive.

On to `O=C(O)c1ccccc1C(=O)OCc1ccccc1`, for which the molecule was called inactive.

For `CC(C)(C)c1csc(-c2cc3cc(OCc4ccccc4CC(=O)O)ccc3o2)n1`, the concentration at half-maximal activity (AC50) is 37.7 µM (active).

Turning to `C[C@]12CC[C@@H]3c4ccc(O)cc4CC[C@H]3[C@@H]1CC[C@H]2O`, the outcome was inactive.

For the molecule `O=c1c(-c2ccc(O)cc2)coc2cc(O)cc(O)c12`, the call was inactive.

Regarding `O=C(OCCCCCCOC(=O)c1ccccc1)c1ccccc1`, the outcome was inactive.

Regarding `C[C@]12CC[C@@H]3c4ccc(O)cc4CC[C@H]3[C@@H]1CCC2=O`, the call was inactive.

On to `CC(=O)N1CCN(c2ccc(OC[C@H]3CO[C@](Cn4ccnc4)(c4ccc(Cl)cc4Cl)O3)cc2)CC1`, for which the concentration at half-maximal activity (AC50) is 22.7 µM (active).

On to `Cc1c2ccccc2c(C)c2c1ccc1ccccc12`, for which the molecule was classed as inactive.

On to `CN(C)C(=O)C1(N2CCCCC2)CCN(CC[C@@]2(c3ccc(Cl)c(Cl)c3)CN(C(=O)c3ccccc3)CCO2)CC1`, for which the AC50 is 27.3 µM (active).

For the molecule `OC12N=C(c3ccccc3)SC1Cc1cc(Cl)ccc12` (stereo not given), the outcome was inactive.

For the molecule `CO[C@H]1/C=C/O[C@@]2(C)Oc3c(C)c(O)c4c(O)c(c(/C=N/N5CCN(C)CC5)c(O)c4c3C2=O)NC(=O)/C(C)=C\C=C\[C@H](C)[C@H](O)[C@@H](C)[C@@H](O)[C@@H](C)[C@H](OC(C)=O)[C@@H]1C`, the result was inactive.

On to `CCCCCCCCCCCO`, for which the molecule was classed as inactive.

Consider `CCOC(=O)O[C@H](C)OC(=O)c1ccc2c(c1)cc(C(=O)NC1CCN(C(C)C)CC1)n2Cc1cc(-c2ccc(Cl)s2)on1`, for which the outcome was inactive.

For the molecule `CCCCCCCC[Si](OCC)(OCC)OCC`, the call was inactive.

For the molecule `CCO[Si](CCCNC(N)=O)(OCC)OCC`, the outcome was inactive.

`Cc1ncc(CO)c(CO)c1O`: the outcome was inactive.

In the case of `Cc1ccc2oc(CN(Cc3ccccc3)C(=O)Nc3c(F)cc(F)cc3F)c(-c3ccc(Cl)cc3)c2c1`, the molecule was classed as inactive.

Turning to `CC(O)CC(C)(C)O` (stereo not given), the outcome was inactive.

For `O=C1CCC(C2CCCCC2)CC1`, the call was inactive.

For `CCCCCCCCOc1ccc(C(=O)c2ccccc2)c(O)c1`, the molecule was classed as inactive.

Turning to `CCCCCCCCCCCC[N+](C)(C)C`, the half-maximal activity concentration (AC50) was 93.9 µM (active).

Regarding `CCCOC(=O)c1cc(O)c(O)c(O)c1`, the outcome was inactive.

`Cc1cc2c(cc1C(F)(F)F)N(C(=O)Nc1ccc(Oc3cccnc3C)nc1)CC2`: the molecule was called inactive.

In the case of `Cc1cn([C@H]2C[C@H](N=[N+]=[N-])[C@@H](CO)O2)c(=O)[nH]c1=O`, the molecule was called inactive.

Regarding `CC(C)(c1cc(Br)c(O)c(Br)c1)c1cc(Br)c(O)c(Br)c1`, the result was inactive.

For `CC1(C)NC(=O)N(c2ccc([N+](=O)[O-])c(C(F)(F)F)c2)C1=O`, the molecule was classed as inactive.

Regarding `Oc1ccc2ccccc2c1`, the call was inactive.

Turning to `NCc1cccc(C2CCN(C(=O)c3ccc(C#Cc4ccccc4F)o3)CC2)c1`, the result was inactive.

Turning to `CC(C)(O)c1ccc(CNC(=O)c2cccnc2Oc2ccc3nonc3c2)cc1`, the call was inactive.

As to `CCN(Cc1cccnc1)C(=O)c1cccc(Cl)c1[C@]1(C)C(=O)N(Cc2ccc(OC)cc2OC)c2ccc(Cl)cc21`, the molecule was called inactive.

As to `CCCC(=O)OCCC(C)C`, the result was inactive.

Turning to `CC/C(=C(/CC)c1ccc(O)cc1)c1ccc(O)cc1`, the outcome was inactive.

Turning to `O=C1c2ccccc2C(=O)N1CCc1noc(-c2ccc(CN3CCCCCC3)s2)n1`, the molecule was called inactive.

The record behind these values is PubChem BioAssay (EPA / NIEHS).
